# Source: PubChem BioAssay
# NLRP3 yeast inh = NALP3 inhibition in yeast; Yeast reconstituted NLRP3/ASC/caspase-1, beta-gal luminescence, 24 h; inhibition, % at 10 µM; 0.39% of 330,000 active; AID 2825;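 active means inhibition of 50% or more; inactive means inhibition below 50%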;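 further: plate controls were induced DMSO wells for no effect and uninduced yeast grown without galactose for full effect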
# tim23-1 inh = inhibits growth of tim23-1 mutant yeast. S. cerevisiae tim23-1 growth, BacTiter-Glo luminescence, 24 h. inhibition, % at 20 µM. 1.3% of 330,000 active. AID 463212;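 active means growth inhibition of the mutant yeast at or above 50%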;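 further: temperature-sensitive mutant grown at 25 °C; plate controls were DMSO-treated mutant yeast for no effect and medium wells lacking yeast for full effect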
# SKKanGAS inh = inhibitors of SKKanGAS S. pyogenes growth in kanamycin (SK-promoter or general growth effect); AID 1662; inhibition, % at 7.5 µM; 1.3% of 300,000 active; BacTiter-Glo, 6 h;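 active means mean replicate score, as percent of positive control median, at least 50; inconclusive means mean below 50 but one replicate at or above 50; inactive means mean and every replicate below 50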;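 further: strain carries kanamycin resistance gene driven by streptokinase promoter and grows in 40 µg/ml kanamycin; loss of luminescence reflects streptokinase promoter inhibition or plain growth inhibition; 0% = median of DMSO wells and 100% = positive control at its reference dose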
# TIM10 inh = inhibits growth of TIM10 yeast strain | S. cerevisiae TIM10 strain growth, BacTiter-Glo luminescence, 24 h | inhibition, % at 10 µM | 1.4% of 330,000 active;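 active means inhibition of 40% or more at the single tested concentration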;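 further: wild-type TIM10 isogenic control strain grown at permissive 25 °C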
# tim10-1 inh = tim10-1 yeast growth inhibition; S. cerevisiae tim10-1 ts strain growth, BacTiter-Glo, 24 h; inhibition, % at 20 µM; 2.2% of 330,000 active;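 active means inhibition of at least 40%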;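 further: mutant grown at 25 °C; 0% = DMSO wells with yeast and 100% = wells holding no yeast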
# tim10-1 conf = tim10-1 yeast growth inhibition, confirmed; shares compounds with tim10-1 inh; S. cerevisiae tim10-1 ts strain growth, BacTiter-Glo, 24 h; inhibition, % at 20 µM; 56% of 7,400 active;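 active means inhibition of yeast growth at or above a set limit in either of two repeat tests at 20 µM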;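 further: tim10-1 mutant grown at permissive 25 °C to find synthetic lethal compounds; 0% = DMSO yeast wells and 100% = medium wells without yeast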
# tim10 confirm = TIM10 yeast growth inhibition, confirmed | S. cerevisiae tim10 strain growth, BacTiter-Glo luminescence, 24 h | inhibition, % at 10 µM | AID 463215 | shares compounds with TIM10 inh | 63% of 4,600 active;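 active means inhibition of yeast growth at or above a set limit in either of two replicates at 10 µM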;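 further: this counterscreen used the strain with wild-type TIM10; 0% = yeast with DMSO and 100% = medium wells lacking yeast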
# tim23-1 conf = confirmation of tim23-1 mutant yeast growth inhibitors. shares compounds with tim23-1 inh. S. cerevisiae tim23-1 growth, BacTiter-Glo luminescence, 24 h. inhibition, % at 20 µM. 83% of 4,400 active. AID 463218;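 active means inhibition above about 39% in either of two replicate wells at 20 µM, limit read from the data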;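 further: temperature-sensitive tim23-1 mutant grown at 25 °C; 0% = DMSO wells with yeast and 100% = medium wells without yeast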
# * = called active by the depositor; ? = inconclusive; / = not tested or not shown. A selection: hits, their analogues and other compounds. The true share with any hit is near 4.6%.
SMILES,NLRP3 yeast inh,tim23-1 inh,SKKanGAS inh,TIM10 inh,tim10-1 inh,tim10-1 conf,tim10 confirm,tim23-1 conf
CC(C)(C)C(=O)OC/C(N)=N/OC(=O)c1ccc(Cl)cc1,10,76*,-3,44*,60*,47*,68*,73*
Cc1nn(Cc2ccccc2)c(C)c1C(=O)OCC(=O)c1cc(C)n(C2CC2)c1C,6,44,-2,32,40,/,/,/
c1cncc(-c2nnc(-c3cccnc3)nn2)c1,-14,54*,17,36,50*,40*,/,56*
CC(=O)Oc1cccc(/C=C2\Sc3ccccc3C2=O)c1,20,86*,-2,33,44*,48*,/,85*
COc1ccccc1C1NC(=O)NC(C)=C1C(=O)OC1CCCC(C)C1 (centres undefined),3,16,8,2,8,/,/,/
O=C(Nc1ccc(O)cc1)c1ccccc1OCc1ccccc1,28,53*,-2,37,45*,30,/,53*
O=C(c1ccc2c(c1)OCCO2)C1CCN(S(=O)(=O)c2ccccc2F)CC1,23,53*,0,42*,50*,43*,30,48*
CC(C)c1ccc(NC(=O)C2CC3CCC2C3)cc1 (centres undefined),44,37,9,22,-15,/,/,/
CSc1ccc(CN2CCc3c([nH]c4ccccc34)C2)cc1,13,9,1,33,15,/,/,/
CCOC(=O)CC1=NN(c2ccccc2)C(=O)/C1=C\c1ccc(N(C)C)cc1,18,51*,-1,51*,43*,43*,53*,53*
CCN(CC)CCNC(=O)CCN1N=C(c2ccccc2)CCC1=O,10,-2,-4,1,-4,/,/,/
Cc1ccc(C(=O)Oc2oc(-c3ccco3)nc2C=Nc2ccc(Cl)cc2)cc1,27,50*,-1,37,50*,35*,/,66*
O=C(COC(=O)COc1ccc(Cl)cc1)NCCCc1ccccc1,18,16,/,3,2,/,/,/
CC(=O)/C=C/c1ccccc1Oc1c(F)c(F)nc(F)c1F,-84,54*,-1,26,45*,41*,/,40*
O=C(CC(=O)NN=C1CCCCCC1)NCc1cccnc1,21,13,-2,1,1,/,/,/
CCN(CC)c1ccc(/C=N/NC(=O)c2nnn(-c3nonc3N)c2C(C)C)c(O)c1,24,62*,59*,60*,72*,16,66*,61*
CC(Cc1nnc(SCC(=O)O)n1N)c1ccccc1 (centres undefined),2,7,2,9,22,/,/,/
CC(C)(C)N(Cc1ccccc1)C(=O)COC(=O)c1ccc([N+](=O)[O-])o1,24,53*,/,27,45*,31,/,46*
COc1ccc(C(=O)Nc2ccccc2-c2nnn(CC(=O)N3CCOCC3)n2)cc1,-1,5,-2,-1,10,/,/,/
COc1cccc2cc(C(=O)Oc3ccccc3)c(=O)oc12,8,10,-2,1,5,/,/,/
Cc1ccc2c(c1)C(c1ccccc1)N(C(=O)c1c(F)cccc1Cl)CC(=O)N2 (centres undefined),7,29,1,36,23,/,/,/
O=C(Nc1ccc(NC(=O)c2cccc([N+](=O)[O-])c2)cc1)c1cccc([N+](=O)[O-])c1,3,-5,3,-7,-5,/,/,/
Nn1cnc2cc3ccccc3cc2c1=O,8,-12,-2,3,3,/,/,/
CC(=O)Nc1ccc(NC(=O)CCC(=O)Oc2ccc(C)cc2)cc1,29,-2,-5,2,7,/,/,/
COc1c(O)c(O)c2oc(-c3ccccc3)cc(=O)c2c1OC,42,59*,1,40*,50*,33*,31*,56*
SMILES,NLRP3 yeast inh,tim23-1 inh,SKKanGAS inh,TIM10 inh,tim10-1 inh,tim10-1 conf,tim10 confirm,tim23-1 conf
CCOC(=O)C1CCN(C(=O)c2cc3cc4ccc(OC)cc4nc3o2)CC1,30,68*,6,41*,35,/,37*,67*
O=C(CSc1ccc(Cl)cc1)NNC(=O)c1ccncc1,1,-6,/,2,-4,/,/,/
O=C1c2ccccc2C(=O)C1(O)O,7,-11,/,1,-15,/,/,/
Oc1ccccc1N=Cc1c(O)ccc2ccccc12,28,66*,20,38,42*,30,/,79*
CC(=O)Nc1ccc(S(=O)(=O)NCCC(=O)OCC(=O)c2cccc(Br)c2)cc1,7,-17,/,-1,-1,/,/,/
CCN(CC)C(=O)Cn1cc(S(=O)(=O)CC(=O)Nc2ccccc2C)c2ccccc21,14,-8,-2,1,-6,/,/,/
COc1ccc(NC(=O)Nc2cccc3c2O[C@H](CN(C)C(=O)Nc2ccc(OC)cc2)[C@@H](C)CN([C@H](C)CO)C3=O)cc1,8,15,/,0,12,/,/,/
CCN(CC)c1ccc(/C=C/c2ccc3ccc(OC)cc3[n+]2CC)cc1,26,68*,25,31,73*,68*,/,58*
COCc1ccc(C(=O)N2CCCC(Nc3ccc4c(c3)OCCO4)C2)o1 (centres undefined),18,5,-4,3,-5,/,/,/
CCc1ccccc1NC(=O)CN(C)C(=O)c1cccc(S(=O)(=O)N2CCCCCC2)c1,2,23,/,19,25,/,/,/
Cc1ccc(C(=O)Nc2ccc(Br)c(C(F)(F)F)c2)cc1,-16,67*,30,63*,75*,45*,63*,62*
O=C(OCn1ncc(Br)c(Br)c1=O)c1ccc(F)cc1,1,55*,13,71*,73*,65*,-14,38
Cc1cccc(/C(N)=N/OC(=O)c2ccco2)c1,3,59*,-5,26,42*,32*,/,43*
Oc1c(C(c2cccs2)N2CCN(c3ccccc3)CC2)ccc2cccnc12 (centres undefined),15,59*,/,1,56*,40*,/,78*
Clc1ccc(N=c2ssnc2Cl)nc1,34,62*,25,85*,57*,77*,47*,90*
O=C1c2ccccc2-c2onc3ccc(Oc4ccccc4)c1c23,41,77*,17,57*,76*,59*,68*,85*
CC(=O)NC(=S)Nc1cccc2ccc(C)nc12,-5,-2,-8,-22,24,/,/,/
Cc1ccc(OCC(=O)N/N=C/c2ccc([N+](=O)[O-])o2)cc1,15,51*,-7,47*,44*,47*,50*,-11
O=C(NC(=S)N(CCc1ccccc1)CCc1ccccc1)c1ccco1,8,51*,82*,42*,49*,44*,-10,51*
